Experimental data published in PubChem BioAssay AID1159580 (chemical genetic matrix, 2015).
The whole screen tested about 5,500 compounds, of which about 2,000 (36%) were called active. About 18% were inconclusive and are not listed. Cut-off read from the data, not from the text of the source: active = normalized growth mostly below about 0.91 (no sharp cut-off); inconclusive = no clear call, values can overlap the other calls; inactive = mostly above about 0.92. The list shows a part of the results.

Experiment: chemical genetic growth profiling, strain panel (AID 1159580);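 note: tested at 20 µM; growth read once vehicle control cultures reached saturation at 30 °C; 1 = growth at the plate median or of vehicle wells; lower values mean less growth of the strain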
Settings: growth OD
[1] = S. cerevisiae deletion strains, locus YCL061C, strain MRC1, stronger effect = lower value
[2] = S. cerevisiae deletion strains, locus YHR030C, strain SLT2, stronger effect = lower value
[3] = S. cerevisiae deletion strains, locus YJL187C, strain SWE1, stronger effect = lower value

Measured: normalized growth

COc1cc(/C=C2\NC(=O)NC2=O)ccc1O
inactive: S. cerevisiae deletion strains, locus YAL013W, strain DEP1, stronger effect = lower value 1 | S. cerevisiae deletion strains, locus YBR229C, strain ROT2, stronger effect = lower value 0.965 | [1] 1 | S. cerevisiae deletion strains, locus YDL101C, strain DUN1, stronger effect = lower value 0.982 | S. cerevisiae deletion strains, locus YDR150W, strain NUM1, stronger effect = lower value 0.963 | S. cerevisiae deletion strains, locus YEL061C, strain CIN8, stronger effect = lower value 0.956 | S. cerevisiae deletion strains, locus YGR078C, strain PAC10, stronger effect = lower value 0.977 | [2] 0.873 | S. cerevisiae deletion strains, locus YHR087W, strain rtc3, stronger effect = lower value 1.04 | [3] 0.982 | S. cerevisiae deletion strains, locus YJR043C, strain POL32, stronger effect = lower value 0.997 | S. cerevisiae deletion strains, locus YJR075W, strain HOC1, stronger effect = lower value 0.976 | S. cerevisiae deletion strains, locus YKL190W, strain CNB1, stronger effect = lower value 0.986 | S. cerevisiae deletion strains, locus YLR039C, strain RIC1, stronger effect = lower value 0.918 | S. cerevisiae deletion strains, locus YLR058C, strain SHM2 (second series), stronger effect = lower value 0.98 | S. cerevisiae deletion strains, locus YLR085C, strain ARP6, stronger effect = lower value 0.941 | S. cerevisiae deletion strains, locus YLR262C, strain YPT6, stronger effect = lower value 0.945 | S. cerevisiae deletion strains, locus YML094W, strain GIM5, stronger effect = lower value 0.989 | S. cerevisiae deletion strains, locus YMR219W, strain ESC1, stronger effect = lower value 0.974 | S. cerevisiae deletion strains, locus YMR263W, strain SAP30, stronger effect = lower value 0.998 | S. cerevisiae deletion strains, locus YMR307W, strain GAS1, stronger effect = lower value 1.07 | S. cerevisiae deletion strains, locus YNL128W, strain TEP1, stronger effect = lower value 0.993 | S. cerevisiae deletion strains, locus YNL153C, strain GIM3, stronger effect = lower value 0.98 | S. cerevisiae deletion strains, locus YNL298W, strain CLA4 (second series), stronger effect = lower value 0.968 | S. cerevisiae deletion strains, locus YNL322C, strain KRE1, stronger effect = lower value 0.996 | S. cerevisiae deletion strains, locus YNR030W, strain Alg12, stronger effect = lower value 1.01 | S. cerevisiae deletion strains, locus YPL055C, strain LGE1, stronger effect = lower value 0.999 | S. cerevisiae deletion strains, locus YPL241C, strain CIN2, stronger effect = lower value 0.975 | S. cerevisiae deletion strains, locus YPR135W, strain CTF4, stronger effect = lower value 0.945 | S. cerevisiae strains, strain wild type, stronger effect = lower value 0.948

COc1cc(O)c(C(=O)/C=C/c2ccc(O)c(OC)c2)c(OC)c1
active: S. cerevisiae deletion strains, locus YAL026C, strain drs2, stronger effect = lower value 0.896 | S. cerevisiae deletion strains, locus YDR392W, strain spt3, stronger effect = lower value 0.532 | S. cerevisiae deletion strains, locus YEL003W, strain gim4, stronger effect = lower value 0.82 | S. cerevisiae deletion strains, locus YER155C, strain BEM2 (second series), stronger effect = lower value 0.83 | S. cerevisiae deletion strains, locus YFR010W, strain ubp6, stronger effect = lower value 0.899 | S. cerevisiae deletion strains, locus YGL253W, strain hxk2, stronger effect = lower value 0.877 | S. cerevisiae deletion strains, locus YJL164C, strain tpk1, stronger effect = lower value 0.889 | S. cerevisiae deletion strains, locus YMR058W, strain fet3, stronger effect = lower value 0.812 | S. cerevisiae deletion strains, locus YNL071W, strain lat1, stronger effect = lower value 0.877
inactive: S. cerevisiae deletion strains, locus YAL021C, strain ccr4, stronger effect = lower value 0.948 | S. cerevisiae deletion strains, locus YAL030W, strain snc1, stronger effect = lower value 0.972 | S. cerevisiae deletion strains, locus YBL061C, strain skt5, stronger effect = lower value 0.983 | S. cerevisiae deletion strains, locus YBR009C, strain hhf1, stronger effect = lower value 0.948 | S. cerevisiae deletion strains, locus YBR023C, strain chs3, stronger effect = lower value 0.979 | S. cerevisiae deletion strains, locus YBR171W, strain sec66, stronger effect = lower value 0.971 | S. cerevisiae deletion strains, locus YBR231C, strain swc5, stronger effect = lower value 0.951 | S. cerevisiae deletion strains, locus YBR279W, strain paf1, stronger effect = lower value 0.989 | S. cerevisiae deletion strains, locus YCL011C, strain gbp2, stronger effect = lower value 0.947 | S. cerevisiae deletion strains, locus YCL016C, strain dcc1, stronger effect = lower value 0.981 | [1] 0.984 | S. cerevisiae deletion strains, locus YCL069W, strain vba3, stronger effect = lower value 0.972 | S. cerevisiae deletion strains, locus YCR088W, strain abp1, stronger effect = lower value 0.976 | S. cerevisiae deletion strains, locus YDL005C, strain med2, stronger effect = lower value 0.976 | S. cerevisiae deletion strains, locus YDL040C, strain nat1, stronger effect = lower value 0.975 | S. cerevisiae deletion strains, locus YDR001C, strain nth1, stronger effect = lower value 0.98 | S. cerevisiae deletion strains, locus YDR069C, strain doa4, stronger effect = lower value 0.907 | S. cerevisiae deletion strains, locus YDR137W, strain rgp1, stronger effect = lower value 0.947 | S. cerevisiae deletion strains, locus YDR159W, strain sac3, stronger effect = lower value 0.941 | S. cerevisiae deletion strains, locus YDR195W, strain ref2 0.972 | S. cerevisiae deletion strains, locus YDR297W, strain sur2, stronger effect = lower value 0.975 | S. cerevisiae deletion strains, locus YDR334W, strain swr1, stronger effect = lower value 0.936 | S. cerevisiae deletion strains, locus YDR335W, strain msn5, stronger effect = lower value 0.973 | S. cerevisiae deletion strains, locus YEL037C, strain rad23, stronger effect = lower value 0.949 | S. cerevisiae deletion strains, locus YEL061C, strain CIN8 (second series), stronger effect = lower value 0.977 | S. cerevisiae deletion strains, locus YER015W, strain faa2, stronger effect = lower value 0.973 | S. cerevisiae deletion strains, locus YER016W, strain bim1, stronger effect = lower value 0.981 | S. cerevisiae deletion strains, locus YER111C, strain swi4, stronger effect = lower value 0.965 | S. cerevisiae deletion strains, locus YGL167C, strain pmr1, stronger effect = lower value 0.975 | S. cerevisiae deletion strains, locus YGL173C, strain kem1, stronger effect = lower value 0.962 | S. cerevisiae deletion strains, locus YGL227W, strain vid30, stronger effect = lower value 0.987 | S. cerevisiae deletion strains, locus YGL240W, strain doc1, stronger effect = lower value 0.928 | S. cerevisiae deletion strains, locus YHR013C, strain ard1, stronger effect = lower value 0.902 | S. cerevisiae deletion strains, locus YHR027C, strain rpn1, stronger effect = lower value 0.965 | [2] 0.96 | S. cerevisiae deletion strains, locus YHR079C, strain IRE1, stronger effect = lower value 0.973 | S. cerevisiae deletion strains, locus YHR142W, strain chs7, stronger effect = lower value 0.923 | S. cerevisiae deletion strains, locus YJL092W, strain hpr5, stronger effect = lower value 0.961 | S. cerevisiae deletion strains, locus YJL095W, strain BCK1 (second series), stronger effect = lower value 0.979 | S. cerevisiae deletion strains, locus YJL095W, strain BCK1, stronger effect = lower value 0.982 | S. cerevisiae deletion strains, locus YJL115W, strain asf1, stronger effect = lower value 0.969 | S. cerevisiae deletion strains, locus YJL129C, strain trk1, stronger effect = lower value 0.965 | S. cerevisiae deletion strains, locus YJL154C, strain vps35, stronger effect = lower value 0.987 | S. cerevisiae deletion strains, locus YJL166W, strain qcr8, stronger effect = lower value 0.94 | [3] 0.979 | S. cerevisiae deletion strains, locus YJR066W, strain TOR1, stronger effect = lower value 0.926 | S. cerevisiae deletion strains, locus YKL160W, strain elf1, stronger effect = lower value 0.968 | S. cerevisiae deletion strains, locus YKR026C, strain gcn3, stronger effect = lower value 0.977 | S. cerevisiae deletion strains, locus YKR091W, strain srl3, stronger effect = lower value 0.985 | S. cerevisiae deletion strains, locus YLL001W, strain dnm1, stronger effect = lower value 0.984 | S. cerevisiae deletion strains, locus YLL026W, stronger effect = lower value 0.972 | S. cerevisiae deletion strains, locus YLL041C, strain sdh2, stronger effect = lower value 0.961 | S. cerevisiae deletion strains, locus YLR027C, strain aat2, stronger effect = lower value 0.928 | S. cerevisiae deletion strains, locus YLR113W, strain HOG1, stronger effect = lower value 0.967 | S. cerevisiae deletion strains, locus YLR221C, strain rsa3, stronger effect = lower value 0.908 | S. cerevisiae deletion strains, locus YLR258W, strain gsy2, stronger effect = lower value 0.961 | S. cerevisiae deletion strains, locus YLR262C, strain YPT6 (second series), stronger effect = lower value 0.884 | S. cerevisiae deletion strains, locus YLR320W, strain mms22, stronger effect = lower value 0.947 | S. cerevisiae deletion strains, locus YLR342W, strain FKS1, stronger effect = lower value 0.961 | S. cerevisiae deletion strains, locus YLR357W, strain rsc2, stronger effect = lower value 0.983 | S. cerevisiae deletion strains, locus YLR370C, strain arc18, stronger effect = lower value 0.977 | S. cerevisiae deletion strains, locus YLR384C, strain iki3, stronger effect = lower value 0.992 | S. cerevisiae deletion strains, locus YML120C, strain ndi1, stronger effect = lower value 0.975 | S. cerevisiae deletion strains, locus YMR125W, strain sto1, stronger effect = lower value 0.899 | S. cerevisiae deletion strains, locus YMR129W, stronger effect = lower value 0.981 | S. cerevisiae deletion strains, locus YMR205C, strain PFK2, stronger effect = lower value 0.988 | S. cerevisiae deletion strains, locus YMR231W, strain pep5, stronger effect = lower value 0.942 | S. cerevisiae deletion strains, locus YNL183C, strain NPR1, stronger effect = lower value 0.955 | S. cerevisiae deletion strains, locus YNL209W, strain ssb2, stronger effect = lower value 0.986 | S. cerevisiae deletion strains, locus YNL248C, strain rpa49, stronger effect = lower value 0.906 | S. cerevisiae deletion strains, locus YNL322C, strain KRE1 (second series), stronger effect = lower value 0.985 | S. cerevisiae deletion strains, locus YNR049C, strain mso1, stronger effect = lower value 0.977 | S. cerevisiae deletion strains, locus YOR001W, strain rrp6, stronger effect = lower value 0.922 | S. cerevisiae deletion strains, locus YOR070C, strain gyp1, stronger effect = lower value 0.962 | S. cerevisiae deletion strains, locus YOR080W, strain dia2, stronger effect = lower value 0.986 | S. cerevisiae deletion strains, locus YOR083W, strain WHI5, stronger effect = lower value 0.98 | S. cerevisiae deletion strains, locus YOR106W, strain vam3, stronger effect = lower value 0.896 | S. cerevisiae deletion strains, locus YOR231W, strain MKK1, stronger effect = lower value 0.967 | S. cerevisiae deletion strains, locus YOR265W, strain rbl2, stronger effect = lower value 0.965 | S. cerevisiae deletion strains, locus YOR270C, strain vph1, stronger effect = lower value 0.845 | S. cerevisiae deletion strains, locus YOR290C, strain snf2, stronger effect = lower value 0.939 | S. cerevisiae deletion strains, locus YPL051W, strain arl3, stronger effect = lower value 0.928 | S. cerevisiae deletion strains, locus YPL078C, strain atp4, stronger effect = lower value 0.972 | S. cerevisiae deletion strains, locus YPL106C, strain sse1, stronger effect = lower value 0.911 | S. cerevisiae deletion strains, locus YPL240C, strain hsp82, stronger effect = lower value 0.976 | S. cerevisiae deletion strains, locus YPL256C, strain CLN2, stronger effect = lower value 0.928
